Each structure is given as a SMILES string. Values without a mark were called inactive.

The experiment relates to Vero E6 infected with SARS-CoV-2. Description: SARS-CoV-2 infection rate relative to infected DMSO; higher = more infection, active = 60 or less. Particulars: 24 h.
For `CSc1ccc2c(c1)[C@H](N1CCN(C)CC1)Cc1ccccc1S2` (racemic) [metitepine] (0.833333 µM), the SARS-CoV-2 infection rate is 112%. The same measure for `C=CC(=O)Nc1cccc(Nc2nc(Nc3ccc(NC4CN(CCF)C4)cc3OC)ncc2C(F)(F)F)c1` (0.833333 µM): 118%; for `COc1cc(Br)c(Nc2nc(-c3c(C)nc4ncccn34)cs2)c(Br)c1` (10 µM): 114%; for `Cc1cc(O)c(-c2ccc([C@@H](C)CN)cc2)c2c1[nH]c(=O)c1sccc12` (0.833333 µM): 95%. Turning to `Nc1ncnc2c1c(COc1cccc(Cl)c1)nn2C1CCOCC1` (10 µM), the SARS-CoV-2 infection rate is 104%. In the case of `C[n+]1ccccc1C=NO` [pralidoxime] (10 µM), the SARS-CoV-2 infection rate is 116%. The same measure for `S=P(N1CC1)(N1CC1)N1CC1` [thiotepa] (10 µM): 96%; for `FC(F)(F)c1cc(CO[C@H]2CCCN[C@H]2c2ccccc2)cc(C(F)(F)F)c1` (10 µM): 16% (active). The same measure for `C[C@@H](NC(=O)[C@@H](N)Cc1ccc(O)cc1)C(=O)NCC(=O)N(C)[C@@H](Cc1ccccc1)C(=O)N[C@H](CO)CC[S+](C)[O-]` (stereo partly specified) (10 µM): 112%; for `NCc1cc(O)no1` [muscimol] (10 µM): 111%. The same measure for `O=C(NCCN1CCC2(CC1)C(=O)NCN2c1cccc(F)c1)c1ccc2ccccc2c1` (10 µM): 26% (active).

For the origin of these results see the supplement of paper PMC13380429.
